# Assay results reported in PubChem BioAssay AID2685 (National Center for Advancing Translational Sciences (NCATS), 2010).
# The whole screen tested about 320,000 compounds, of which about 2,100 (0.66%) were called active. Not shown: some 53% with an inconclusive outcome. The call rests on the fitted dose curve; in most records, active means well fitted inhibition curve with a large enough effect in the signal ratio, with a control signal flat (not every such curve was filed as active); inconclusive means small, poorly fitted or top-dose-only effect, or effect the other way, or a change in a side signal; inactive means flat fitted curve, though single readings scatter; the % refers to the signal ratio. For the sample, actives were picked, then their nearest neighbours and some compounds at random.
# Assay: qHTS Assay for Lipid Storage Modulators in Drosophila S3 Cells;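 on cell number change: cells counted by Cell Tracker Red CMTPX staining in the red channel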; on lipid storage change, negative = inhibition: on the % scale 0 is the no-effect control and ±100 the full control effect
# Details: BODIPY lipid droplet fluorescence, 18-24 h, cells fed with added oleic acid; cell number change: measured here: cell count max response; series mostly up to 46.1 µM; lipid storage change, negative = inhibition: at the top concentration
# Summary of the method: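 Drosophila S3 cells got compounds at several concentrations plus oleic acid (400 uM solution). Laser-scanning cytometry with 488 nm excitation read lipid droplets at 500-530 nm and cells at 575-640 nm. Percent activity was relative to 20 uM Triacsin C.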
# Potency means the concentration at half of the fitted maximal effect.
SMILES,"lipid storage change, negative = inhibition",cell number change [%],outcome,Potency
CCN(CC)c1ccc(/C=C2/C(=O)ON=C2C)cc1,–,-20.6,–,9.2 µM (active)
O=C(COC(=O)c1cccc(S(=O)(=O)N2CCCC2)c1)Nc1ccccc1,-2.77% (inactive),–,–,–
N#Cc1cc(N2CCCCC2)c([N+](=O)[O-])cc1C#N,-18% (inactive),-3.02,–,–
O=C(CSc1nnnn1-c1ccccc1)N1N=CCC1c1ccccc1 (stereo unspecified),5.81% (inactive),-5.17,–,–
CCOC(=O)/C(=N\Nc1cccc(Cl)c1)Sc1nnc(-c2ccc(OC)cc2)n1C,13.8% (inactive),1.18,–,–
COc1ccc(NC(=O)CCC(=O)OC(C(=O)c2ccccc2)c2ccccc2)cc1 (stereo unspecified),-9.84% (inactive),-23.4,–,–
CC12COC3(C(=O)Nc4ccccc4F)CC1CCC32C (stereo unspecified),0.0813% (inactive),-23.5,–,–
O=C1c2cccc([N+](=O)[O-])c2C(=O)N1c1cccnc1,0.573% (inactive),–,–,–
COc1ccc(NS(=O)(=O)c2ccc(NC(C)=O)cc2)c(OC)c1,5.93% (inactive),0.633,–,–
Cc1ccc(NC(=S)N2CCC(N(C)CC3CCCO3)CC2)cc1C (stereo unspecified),7.38% (inactive),5.03,–,–
COc1ccc(CNC(=O)C(C)n2nc(C)c3c(C)n(-c4ccccc4)nc3c2=O)c(OC)c1 (stereo unspecified),6.4% (inactive),1.47,–,–
COc1ccc(NC(=O)CN(C)C(=O)c2cn(-c3ccccc3)nc2-c2ccc(F)cc2)cc1,-10.5% (inactive),-10.6,–,–
O=C(Cn1nnc(-c2cccs2)n1)NCc1ccco1,6.95% (inactive),14.3,–,–
CCO[C@H]1OC(C(=O)N2CCN(C)CC2)=C[C@@H](c2ccc(Br)cc2)[C@@H]1CCCO,0.537% (inactive),4.76,–,–
Cc1cc(C(=O)NNC(=S)NCc2ccco2)nn1C,24.4% (inactive),–,–,–
COc1ccc([N+](=O)[O-])cc1NC(=O)c1ccccc1N(C)S(C)(=O)=O,-5.45% (inactive),-12.5,–,–
C#CCOCCOCCOCCNc1nc(N2CCN(C(=O)[C@H](CCC(=O)O)n3cc(C(N)[C@H](C)CC)nn3)CC2)nc(N2CCN(C(=O)[C@H](CCC(=O)O)n3cc(C(N)[C@H](C)CC)nn3)CC2)n1 (stereo partly specified),-5.28% (inactive),-3.88,–,–
CSc1nsc(SCC(=O)Nc2nncs2)n1,1.82% (inactive),10.5,–,–
CCOc1ccccc1CNC(=O)CCCn1ncn2c(cc3occc32)c1=O,–,-5.42,–,29.1 µM (active)
COc1ccc(CN2CCN(Cc3cc4ccccc4o3)CC2CCO)c(F)c1 (stereo unspecified),24.4% (inactive),5.21,–,–
Cc1[nH]n(-c2ccccc2)c(=O)c1N=Nc1ccc(Cl)cc1,–,-10.2,–,9.2 µM (active)
CC(=O)N1C(=O)CC(C)N(C(C)=O)c2ccc([N+](=O)[O-])cc21 (stereo unspecified),2.55% (inactive),1.88,–,–
Cc1ccc(N2C(=O)C3C4C=CC(CC4)C3C2=O)c([N+](=O)[O-])c1 (stereo unspecified),–,–,inactive,–

SMILES,"lipid storage change, negative = inhibition",cell number change [%],outcome,Potency
Cc1[nH]nc(SCC(=O)N2CCCC2)c1[N+](=O)[O-],-2.11% (inactive),-4.82,–,–
NC(=O)C1CCCN(Cc2ccc(Cl)cc2)C1 (stereo unspecified),–,-11.1,–,29.1 µM (active)
CN(C)C(CNC(=O)c1cc(S(=O)(=O)N(C)c2ccc(F)cc2)ccc1Cl)c1ccco1 (stereo unspecified),19.2% (inactive),–,–,–
COc1cccc(/C=C2/C(=O)NN(c3ccc(F)cc3)C2=O)c1,69% (inactive),8.15,–,–
CC(C(=O)Nc1ccccc1)N1CCN(C(=O)c2ccco2)CC1 (stereo unspecified),19% (inactive),13.4,–,–
O=C(CSc1nc(O)cc(=O)n1-c1ccccc1)c1ccc(Br)cc1,26.5% [at 9.22 µM] (inactive),-4.08,–,–
Cc1ccc(C)c(N2CCN(C(=O)c3ccccc3Br)CC2)c1,20.8% (inactive),10.9,–,–
O=C(COc1ccc(/C=N/NC(=O)c2ccccc2O)cc1)Nc1ccccc1,9.4% [at 9.22 µM] (inactive),-17.8,–,–
CNc1cccc2c1C(=O)c1ccccc1C2=O,–,-6.63,–,11.6 µM (active)
CCOC(=O)CSc1nc(C)cc(C)n1,–,4.86,–,23.1 µM (active)
O=C(C1CCC1)N1CCN(c2ccc(C(F)(F)F)cc2[N+](=O)[O-])CC1,–,4.32,–,0.58 µM (active)
Cc1ccc2ncnc(Nc3cccc(C(=O)O)c3)c2c1,-2% (inactive),-1.09,–,–
Cc1csc(NC(=O)CCC(=O)N(CC(=O)NC2CCCC2)Cc2ccco2)n1,8.55% (inactive),5.63,–,–
CCOC(=O)C1=C(CBr)NC(=O)NC1C (stereo unspecified),-10.4% (inactive),-12.6,–,–
O=C(Nc1ccccc1Cl)Nc1ccccc1Cl,-9.54% (inactive),-0.979,–,–
CN(CCCN1CCOCC1)C(=O)c1cc(COc2c(F)cccc2F)on1,–,–,inactive,–
O=C(NC1CCCCC1)C(c1ccc(F)cc1)N(Cc1ccco1)C(=O)CN1C(=O)c2ccccc2S1(=O)=O (stereo unspecified),-10.1% (inactive),11.1,–,–
CC(OC(=O)CCCc1nc2ccccc2s1)C(N)=O (stereo unspecified),–,18.5,–,23.1 µM (active)
COc1ccc(/C=C2/SC(=O)N(CC(O)Cn3c4ccccc4c4ccccc43)C2=O)cc1 (stereo unspecified),-0.27% (inactive),-7.54,–,–
Cn1cccc1C(=O)OCC(=O)Nc1cc(C(C)(C)C)nn1-c1ccccc1,2.46% (inactive),10.4,–,–
CC(C)(C)C(=O)c1sc2nc(-c3cccs3)cc(C(F)(F)F)c2c1N,-18.4% (inactive),-8.91,–,–
CN(Cc1cccc(Cl)c1)C(=O)C1CSC2(C)CCC(=O)N12 (stereo unspecified),-14.7% (inactive),2.85,–,–
COC(=O)CC1C(=O)NC2CCCCC2N1C(=O)c1ccccc1 (stereo unspecified),–,-6.42,inactive,–

SMILES,"lipid storage change, negative = inhibition",cell number change [%],outcome,Potency
Cc1onc(-c2ccccc2)c1C(N)=O,–,–,inactive,–
NC(=O)C1CCN(c2ccnc3cc(Cl)ccc23)CC1,-18.4% (inactive),-7.1,–,–
Cc1cc(C)nc(NC(=O)/C=C/c2cccs2)c1,20.5% (inactive),-8.29,–,–
O=C(c1ccncc1)N1CCN(C(=O)c2cccc3ccccc23)CC1,13.3% (inactive),6.28,–,–
O=C(Nc1nc(-c2cccs2)cs1)C1=COCCO1,6.6% (inactive),-0.427,–,–
COCCCNC(=O)CCC(=O)NNc1nc2ccccc2c2nc(-c3ccccc3)nn12,4.69% (inactive),5.05,–,–
Cn1nccc1C(=O)NC1CC(C)(C)Cc2c1cnn2-c1ccc(F)cc1 (stereo unspecified),9.92% (inactive),–,–,–
Cc1cccc(NC(=O)CNC(=O)COc2ccc(C(=O)c3ccc(F)cc3)cc2)c1C,26.3% (inactive),8.34,–,–
COc1cccc(CNCC(O)COc2ccc(C(=O)c3ccccc3)cc2)c1 (stereo unspecified),0.646% (inactive),-29.5,–,–
CC(c1ccccc1)n1c(CCCO)nc2ccccc21 (stereo unspecified),0.218% (inactive),-13.2,–,–
O=C(/C=C/c1ccccc1)NC(NC(=S)Nc1cc(Cl)ccc1Cl)C(Cl)(Cl)Cl (stereo unspecified),–,-23.7,–,16.4 µM (active)
Cc1c(N=C/C=C/c2ccccc2)cnn1C,-0.162% (inactive),0.211,–,–
O=C(NC12CC3CC(CC(C3)C1)C2)c1ccc(Br)o1,-6.92% (inactive),-22.8,–,–
Cc1cc(O)cc2c1C(c1ccc(F)cc1)CC1(CC(C)(C)NC(=S)N1)O2 (stereo unspecified),15.9% (inactive),11.1,–,–
CCC1CN(C(=O)N2CCC(C(=O)NCCc3ccccc3)CC2)c2ccccc2O1 (stereo unspecified),–,-2.95,inactive,–
O=C(COC(=O)Cc1n[nH]c(=O)c2ccccc12)Nc1ccc(Cl)cc1F,–,-2.17,inactive,–
Cc1c(C(=O)NCc2c(F)cc(F)cc2F)oc2ccc(S(=O)(=O)N3CCOCC3)cc12,–,-3.48,–,2.91 µM (active)
Cc1cc(=O)[nH]c(SCC2(O)C3CC4CC(C3)CC2C4)n1 (stereo unspecified),–,-7.4,–,29.1 µM (active)
Cc1cc(NC(=O)c2ccccc2F)on1,-4.22% (inactive),-0.938,–,–
O=C(COC(=O)C1CC2C=CC1C2)NCc1ccccc1Cl (stereo unspecified),10.6% (inactive),9.83,–,–
CCN(Cc1ccncc1)C(=O)CSc1ccc2ccccc2c1,–,–,inactive,–
CC1(C)CC(=O)C(C=NCCN2CCN(CCc3ccccc3)CC2)=C(O)C1,1.55% (inactive),–,–,–
OCc1nc2ccccc2n1CC(O)Cn1ccc2ccccc21 (stereo unspecified),–,–,inactive,–

SMILES,"lipid storage change, negative = inhibition",cell number change [%],outcome,Potency
O=C1c2cccc3cccc(c23)C(=O)N1c1cccnc1,-3.65% (inactive),-10.8,–,–
COc1cc(CNc2ncn[nH]2)ccc1OCC(=O)NC(C)(C)C,15.6% (inactive),-0.636,–,–
CC(=O)OCC1=C(C(=O)O)N2C(=O)C(NC(=O)c3ccc(COc4ccc(Cl)cc4)o3)C2SC1 (stereo unspecified),6.11% (inactive),12.1,–,–
O=C(NCc1csc2ccc(Cl)cc12)Nc1ccccc1,-4.18% (inactive),-21.1,–,–
COc1cccc(/C=N/NC(=O)c2nc(-c3ccccc3)cc(-c3ccccc3)n2)c1O,–,-7.98,inactive,–
O=C(C1CC(=O)N(c2ccc(Cl)cc2)C1)N1CCC(c2nc3ccccc3[nH]2)CC1 (stereo unspecified),–,–,inactive,–
CC(=O)NC12CC3CC(C1)CC(C(=O)OCC(=O)NC(=O)c1cccn1C)(C3)C2,-20.7% (inactive),-12.7,–,–
COc1cc(/C=C2\C(=N)N3N=CSC3=NC2=O)ccc1OS(=O)(=O)c1ccccc1,–,-21.2,–,2.06 µM (active)
CCN(CC)c1ccc(/C=C(\C#N)C(=O)c2ccc(Br)cc2)cc1,–,–,–,25.9 µM (active)
O=C(Nc1ccc(C2CCCCC2)cc1)C1CCN(c2ncccn2)CC1,9.94% (inactive),-8.69,–,–
C/C(CC(=O)Nc1cccc(C(F)(F)F)c1)=N\NC(=O)c1ccncc1,–,-7.89,–,4.61 µM (active)
Cc1ccc2nsnc2c1NC(=O)c1ccc([N+](=O)[O-])o1,–,0.87,–,18.4 µM (active)
C=CCN(C(=O)c1csnn1)C(C(=O)NC1CCCC1)c1c(F)cccc1Cl (stereo unspecified),–,0.427,–,9.2 µM (active)
COCCNC(=O)c1c(N)n(/N=C/c2ccc(F)cc2)c2nc3ccccc3nc12,3.89% (inactive),21.5,–,–
O=S(=O)(c1cccs1)N1CCN(S(=O)(=O)c2cccs2)CC1,0.709% (inactive),5.37,–,–
COc1ccc2c(CCNC(N)=S)c[nH]c2c1,2.34% (inactive),9.98,–,–
COC(=O)C1=C(C)NC(=O)/C1=C\c1ccc2c(c1)OCO2,-12% (inactive),-20.5,–,–
O=C(Cn1c(NCCCO)nc2ccccc21)c1ccc(F)cc1,–,11.9,inactive,–
C/C=C\C=C\C(=O)Nc1cccc(C2=NOC3(C2)C[C@H](C(N)=O)N(C(=O)c2ccccc2C(=O)c2ccccc2)C3)c1 (stereo partly specified),8.24% (inactive),1.47,–,–
COc1ccc(C2c3[nH]c4ccccc4c3CCN2Cc2cccn2-c2ncccn2)cc1C (stereo unspecified),–,-1.91,–,16.4 µM (active)
CC(=O)C(Sc1nnnn1-c1ccc(O)cc1)c1ccccc1 (stereo unspecified),5.34% (inactive),5.67,–,–
CCn1c(=O)cc(OCC(=O)Nc2ccccc2N2CCN(C)CC2)c2ccccc21,-3.92% (inactive),6.65,–,–
O=C(Nc1ccc(S(=O)(=O)N2CCc3ccccc32)cc1)C(F)(F)F,–,-4.4,inactive,–
